What was measured:
ETS1 [1] = biological target: T1, ETS1 (UniProt P14921); experiment: ETS1 binding intensity (PBM fluorescence), ETS1 alone (arbitrary fluorescence units); higher = stronger binding; settings: ETS1 concentration 1 nM; RUNX1 concentration 0 nM
T1 sequence: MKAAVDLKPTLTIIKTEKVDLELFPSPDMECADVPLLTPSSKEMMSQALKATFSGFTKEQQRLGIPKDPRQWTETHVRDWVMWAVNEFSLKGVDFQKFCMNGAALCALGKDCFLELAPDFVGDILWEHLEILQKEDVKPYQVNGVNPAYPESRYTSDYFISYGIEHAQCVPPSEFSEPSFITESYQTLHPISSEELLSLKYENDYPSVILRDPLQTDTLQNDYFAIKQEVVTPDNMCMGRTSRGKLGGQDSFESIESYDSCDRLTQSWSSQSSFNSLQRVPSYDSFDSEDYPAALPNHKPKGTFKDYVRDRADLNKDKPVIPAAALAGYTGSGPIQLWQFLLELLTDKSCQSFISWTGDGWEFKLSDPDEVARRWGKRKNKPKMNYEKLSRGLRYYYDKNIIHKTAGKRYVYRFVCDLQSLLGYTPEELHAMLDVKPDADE

RUNX1 [2] = biological target: RUNX1 (UniProt Q01196); experiment: RUNX1 binding intensity (PBM fluorescence), RUNX1 alone (arbitrary fluorescence units); higher = stronger binding; settings: RUNX1 concentration 2 nM; ETS1 concentration 0 nM
Procedure: (§1)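 Cooperative gcPBM on 36-bp genomic probes with neighbouring ETS1 and RUNX1 sites. Recombinant human RUNX1 (2 nM) was incubated alone or with ETS1 (25 nM) and detected with anti-RUNX1 antibody plus Alexa488 secondary. Values are medians over 4 replicate spots; the RUNX1+ETS1 data were normalised to the RUNX1-only data. The probes sit in constant array flanks that are not printed.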

ETS1 [3] = biological target: T1, ETS1; experiment: ETS1 binding intensity (PBM fluorescence) in presence of RUNX1, normalised to ETS1-only experiment (arbitrary fluorescence units); higher = stronger binding; settings: ETS1 concentration 1 nM; RUNX1 concentration 25 nM
RUNX1 [4] = biological target: RUNX1 (UniProt Q01196); experiment: RUNX1 binding intensity (PBM fluorescence) in presence of ETS1, normalised to RUNX1-only experiment (arbitrary fluorescence units); higher = stronger binding; settings: RUNX1 concentration 2 nM; ETS1 concentration 25 nM
Procedure: as §1
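For RUNX1 binding intensity (PBM fluorescence) in presence of ETS1, normalised to RUNX1-only experiment in this document: Full-length recombinant human ETS1 or RUNX1 bound to double-stranded 36-bp genomic probes on microarrays, detected by protein-specific primary antibody and Alexa488 secondary, spot fluorescence as median of four replicate spots.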
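For RUNX1 binding intensity (PBM fluorescence), RUNX1 alone in this document: Full-length recombinant human RUNX1 bound to double-stranded 36-bp genomic probes on a high-density microarray, scored as Alexa488 fluorescence per spot via anti-RUNX1 antibody, median of four replicate spots.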

Chain of RUNX1 (Q01196 whole entry): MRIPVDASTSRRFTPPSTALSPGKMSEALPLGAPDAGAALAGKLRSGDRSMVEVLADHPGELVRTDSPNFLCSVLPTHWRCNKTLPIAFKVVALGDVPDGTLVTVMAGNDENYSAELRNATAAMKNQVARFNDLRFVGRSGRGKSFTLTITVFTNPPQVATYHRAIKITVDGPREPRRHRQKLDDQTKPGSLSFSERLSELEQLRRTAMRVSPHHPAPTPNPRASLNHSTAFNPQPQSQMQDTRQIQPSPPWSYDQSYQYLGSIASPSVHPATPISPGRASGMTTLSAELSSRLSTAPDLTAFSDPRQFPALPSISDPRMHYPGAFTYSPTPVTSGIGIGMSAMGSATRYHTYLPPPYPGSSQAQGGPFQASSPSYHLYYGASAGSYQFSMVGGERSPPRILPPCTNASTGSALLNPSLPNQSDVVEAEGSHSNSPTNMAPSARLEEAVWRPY

Row | Sequence | ETS1 binding intensity (ETS1 [1]) | RUNX1 binding intensity (RUNX1 [2]) | ETS1 binding intensity (ETS1 [3]) | RUNX1 binding intensity (RUNX1 [4])
1 | GGGTCCTTCCGGGTTTTGTGTCGAATCTGCGGCGGC | 486 | 784 | 395 | 1720
2 | TCTCTACTTCCCATTATTTCTGTGGTTAATTTCACC | 369 | 10400 | 986 | 13500
3 | TAAGAAAAACAGTCATCCTGCGGTTTCCATTTGTGA | 351 | 6290 | 1080 | 5090
4 | TGGCAGCCACATCCTGCCTGTGGCTAGGTCAACCCA | 1220 | 794 | 1290 | 3730
5 | CTCACAGCAGCCCCAGGAAACCACCTCTTCCTTCAG | 847 | 997 | 876 | 1030
6 | GACTCTTCCGGCCCAGAGCTTTCGGAGTGCGGTTGC | 399 | 858 | 704 | 2130
7 | GCTCATTTATGCATCCTGTGGTCTGTGTGTGTTTCG | 569 | 984 | 831 | 1390
8 | GAGTTGCTTCCGGCCGTGTTGGTGGTCTGAATTGAG | 1590 | 802 | 1830 | 1830
9 | AATAAAGCTACAGACTTCCGCCCACAGGTCGCCGCT | 1020 | 789 | 1280 | 1360
10 | GTTCCTTTGAAAGCAGGATGTGGTTTGCCCCAGCTT | 5390 | 881 | 29200 | 3730
11 | AGGACCTAACACTCAGGAAGTGGTCAACCTTGCTGC | 2760 | 897 | 3710 | 1420
12 | TGGGGTGGTGACATGGGATGTGGTTTTGGGGTTGCA | 510 | 974 | 3860 | 1070
13 | GGGGTCAGGAAATGGGTGTGCCGCGGGTAAGGCGCT | 949 | 733 | 921 | 984
14 | TTTCTCTTCCTGTTTCCACCCTGACCACAGCCAGCT | 476 | 2930 | 1350 | 5140
15 | GAGCCTGTTGCTTCCGGTTCAGAGCCCACATGCTGG | 3070 | 736 | 3370 | 1940
16 | GCGAGGAGACAACTTCCTTTTGTGGTCTGACCCTGG | 638 | 857 | 1590 | 1970
17 | GGACCCAGCAGAGGATGTGGTTACAGGGCCATGATA | 720 | 836 | 5450 | 2170
18 | TCTGTGAAAAAGGATGTGCGGTTATGGAGGAGAACT | 970 | 1210 | 3460 | 1930
19 | GTTTACAGGGGACAGGAAATGTGGGTGAACTCAGCC | 6160 | 745 | 4710 | 975
20 | GCTGCCGGAAAAGGCGCCGAGGTAACCGCCTCACTT | 479 | 903 | 496 | 1020

Row | Sequence | ETS1 binding intensity (ETS1 [1]) | RUNX1 binding intensity (RUNX1 [2]) | ETS1 binding intensity (ETS1 [3]) | RUNX1 binding intensity (RUNX1 [4])
21 | GCCTCCTCCCATTTCCTCCATGTGGTCAATCCAGTT | 459 | 2070 | 731 | 3860
22 | GTTGAGTAGTGACAGGAAGTGACCGCAAGGGGGCGC | 10700 | 1860 | 44800 | 3540
23 | ACTTGACTTCCTGTGGGGTGTGTGGTGTCTGCACTT | 940 | 798 | 901 | 2010
24 | CACTTCCCGTGGGAGGATCTTGGGCTGCGGCTAGGG | 421 | 803 | 802 | 1850
25 | AGAGACAGCGGGCGGAAACCGCAGAAAAAGTTGAAA | 1640 | 8270 | 3260 | 14200
26 | TCCTGGCAGAGACCGGAAGTGCGGTCCGCGGAGCGT | 28200 | 739 | 43300 | 1800
27 | CTCCATCTGCCCGGAAAACCGCAGCCGCCCCAACCT | 841 | 28600 | 3690 | 34700
28 | TTTCGAGAAAACCGGAAGTGCGTGGTCACGCCCCGC | 29400 | 733 | 38100 | 1670
29 | GAAGTCACTCAGGGAGGAAACCACAGGGCCGGTCCG | 466 | 880 | 1270 | 863
30 | CAGGCCTTTCCTGCTATCGTTTGTGGTTTGAGCAGT | 429 | 1940 | 1120 | 3830
31 | ATTACAGGAAGTATGTCCTCCTCTGCCTAACCACTG | 2270 | 831 | 2210 | 1270
32 | TACATCTTCAGAGGAAGTGGGTTTGTGTATCTTTGA | 2460 | 786 | 3750 | 1380
33 | GGATTAGAACTGCTTCCTCCTGTGGTTTACCAGAAA | 417 | 923 | 595 | 1840
34 | AGCCCCTACCACTTCCCCCCACAGCAGTTCTGAGAT | 720 | 1410 | 755 | 2250
35 | GTTTCCACTTCCTGCTGTGCAGCAGTACCACCAAGA | 1000 | 992 | 1030 | 2800
36 | CTGCCTTTCCTGCTAGGGTACAAACCACAGCCTTAG | 369 | 1360 | 774 | 1640
37 | GACCAATGTAAACAAGGATGTGGGTTCTCCGGCCAC | 784 | 785 | 3290 | 1190
38 | TGCCACATCCTGCCCCTCCCCAGGTCTAACCACCAA | 696 | 1260 | 754 | 3360
39 | TTTATCATGAATGCAGGATGTGGGCAAACTCATGAC | 2860 | 814 | 5910 | 1140
